p53 reactivation – qHTS assay for re-activators of p53 using a Luc reporter. H1299 p53-A138V BP100-luciferase reporter, luminescence, 24 h. Potency, µM (titrated, usually from 92.2 µM), for the others: top-dose activity change, positive = activation, hits mostly activators. 0.063% of 320,000 active. AID 504706, 2011; also: % of control where 0% means no effect; nearly all actives have a fitted effect of over 45% in size
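p53-null H1299 cells stably carrying temperature-sensitive p53-A138V and a BP100-luciferase reporter were pinned with compounds (4-point, 1:5 series) and held 24 hrs at 37 deg C. Luminescence was read 10 min after detection reagent.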
ELG1 genotox – qHTS screen for small molecules that induce genotoxicity in human embryonic kidney (HEK293T) cells expressing luciferase-tagged ELG1. HEK293T ELG1-luciferase reporter, luminescence, 16 h. Potency, µM (titrated, usually from 46 µM), without a hit: top-dose activity change, positive = activation, most hits filed as activators. 1.3% of 330,000 active; also: % of control where 0% means no effect; nearly all actives have a fitted effect of over 60% in size
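Screening used a luciferase reporter fused to human ELG1 in HEK293T cells. Luminescence was read on a CCD plate imager after 16 hr exposure and 30 min ONE-Glo incubation.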
NPC1 prom act – qHTS Assay for NPC1 Promoter Activators | 2.4% of 320,000 active | Potency, µM (titrated, usually from 9.22 µM), for inactives: at the highest dose activation, hits mostly activators | Huh7 NPC1 promoter luciferase reporter, 24 h | AID 485313, 2010; also: % of control where 0% means no effect; nearly all actives have a fitted effect of over 60% in size
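Compounds in DMSO were transferred onto Huh7 NPC1-luciferase reporter cells pre-incubated 2 h; after 24 h at 37 °C, Amplite reagent was dispensed and luminescence recorded 10 min later.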
SMN2 splice enh – qHTS Assay for Enhancers of SMN2 Splice Variant Expression; HEK293 SMN2-luciferase splicing reporter, luminescence, 30-36 h; 2.8% of 210,000 active; Potency, µM (titrated, usually from 46.1 µM), for inactives: at the highest dose activity change, positive = activation, usual class: activators; also: % of control where 0% means no effect; nearly all actives have a fitted effect of over 55% in size
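HEK293 cells carry an SMN2 […]–luciferase reporter in which exon 7 inclusion puts luciferase in frame. Cells were plated 10-12 h before compound addition, then incubated 30-36 h at 37C. ONE-Glo luminescence was read; sodium butyrate at 4.5 mM final served as control.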
FLuc modulator – qHTS profiling assay for firefly luciferase inhibitor/activator using purifed enzyme and Km concentrations of substrates (counterscreen for miR-21 project); purified FLuc, Km substrates, luminescence inhibition; Potency, µM (titrated, usually from 57.5 µM), without a hit: top-dose activity change, negative = inhibition, most hits filed as inhibitors; 6.9% of 360,000 active; AID 588342, 2011;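 also: plate controls were vehicle for no effect and reference inhibitor for full effect; nearly all actives have a fitted effect of over 55% in size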
Target sequence (P08659 whole entry, looked up): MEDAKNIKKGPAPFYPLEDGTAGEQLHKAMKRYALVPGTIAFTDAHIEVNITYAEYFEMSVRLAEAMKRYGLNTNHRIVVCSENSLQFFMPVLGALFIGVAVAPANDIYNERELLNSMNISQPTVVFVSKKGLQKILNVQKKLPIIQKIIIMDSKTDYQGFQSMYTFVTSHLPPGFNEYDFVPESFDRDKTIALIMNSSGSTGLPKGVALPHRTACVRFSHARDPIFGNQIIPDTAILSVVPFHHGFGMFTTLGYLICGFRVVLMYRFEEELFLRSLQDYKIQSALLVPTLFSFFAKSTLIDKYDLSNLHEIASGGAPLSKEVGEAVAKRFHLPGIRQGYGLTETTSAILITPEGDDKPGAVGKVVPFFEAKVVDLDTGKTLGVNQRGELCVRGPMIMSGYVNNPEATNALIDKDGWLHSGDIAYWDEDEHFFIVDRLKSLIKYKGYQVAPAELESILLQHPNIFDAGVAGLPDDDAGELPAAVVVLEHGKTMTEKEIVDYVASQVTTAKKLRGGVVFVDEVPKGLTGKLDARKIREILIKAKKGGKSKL
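Purified P. pyralis luciferase, 10 nM final, with Km-level 10 uM D-luciferin and 10 uM ATP in 50 mM Tris acetate pH 7.5, 10 mM Mg acetate, 0.01% Tween-20, 0.05% BSA; 6-point qHTS titration about 60 µM downward; luminescence read.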
Rab9 prom act – qHTS Assay for Rab9 Promoter Activators; Potency, µM (top dose mostly 9.22 µM), for the others: at the highest dose activation, negative = inhibition, usual class: activators; 2.8% of 320,000 active; Huh7 Rab9 promoter-luciferase reporter, luminescence, 24 h; also: % of control where 0% means no effect; nearly all actives have a fitted effect of over 60% in size
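Cell-based reporter: Huh7 stable for Rab9 promoter-driven luciferase, plated in reduced-serum medium with 10% FBS at 1500 cells/well, compound-treated 24 h at 37 °C, luminescence read after 10 min reagent.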
Active calls of the source: *; u = inconclusive; x = no result shown; [ ] = dose if it differs, or a comment. Most compounds without a hit are left out; they make up all but 7.4% or so of the library. Calls follow the shape of the dose curve; as a rule, active = well fitted curve in the direction sought with a large enough effect; inconclusive = small, poorly fitted or top-dose-only effect, or another doubt; inactive = no such curve, though single readings can be large; an effect the other way counts as inactive or inconclusive. Potency is read from the fitted curve at half-maximal effect.

SMILES | p53 reactivation | ELG1 genotox | NPC1 prom act | SMN2 splice enh | FLuc modulator | Rab9 prom act
COc1ccc(-c2noc(-c3ccco3)n2)cc1OC | x | x | x | 13µM* | 7.6µM* | x
COc1ccc(-n2nc(C(=O)Nc3cc(C)ccn3)c3c4ccccc4n(C)c3c2=O)cc1Cl | x | x | x | 5% | -2% | x
O=C(COC(=O)c1c(F)cccc1F)Nc1ccc2c(c1)OCO2 | u | 2% | -1% | x | 6.7µM* | 0%
O=C(Nc1ccccc1)C(=O)c1c[nH]c2ccccc12 | u | 0.92µM* | 3.5µM* | x | 1.7µM* | 1.8µM*
COc1ccc(N2CC(C(=O)Nc3nnc(SCC(=O)NC4CCCC4)s3)CC2=O)cc1 (stereo not given) | -7% | 6% | 0% | x | -1% | 10%
O=C(Nc1ccc(S(=O)(=O)Nc2nccs2)cc1)c1cc(-c2ccccc2)nc2ccccc12 | -15% | -2% | 0% | 20% | u | -3%
O=C(COC(=O)c1ccc2ncsc2c1)Nc1ccc(OC(F)(F)F)cc1 | 9% | 11% | x | x | x | x
COC(=O)c1ccc(NC(=S)N2CCCC2)cc1 | 6% | -8% | 0% | 11% | 4% | -3%
Cc1cc(C)cc(N2C(=O)CS(=O)(=O)C23C(=O)N(C)c2ccccc23)c1 (stereo not given) | x | x | x | x | -3% | x
O=C(Nc1ccc(-n2ccc(C(F)(F)F)n2)cc1)c1cccs1 | 4% | u | 2.8µM* | x | 11µM* | 3.2µM*
COc1ccc(/C=C/C(=O)C2C(=O)C=C(C)OC2=O)cc1O (stereo not given) | u | u | u | 12% | 6µM* | 18%
O=C(Cc1ccccc1F)Nc1nc(-c2ccc(F)c(F)c2)cs1 | u | -24% | 4% | x | 13µM* | u
Cc1ccccc1C(=O)Nc1cc(S(=O)(=O)N2CCOCC2)ccc1N1CCN(C)CC1 | -4% | 1% | 2% | x | 3% | 8%
CN(C(=O)c1cccc(NC(=O)c2cccs2)c1)c1ccccc1 | -7% | 0% | -2% | x | -3% | 7%
COc1ccc(C(=O)N2CCc3ccc(NC(=O)c4ccccn4)cc3C2)cc1F | x | -16% | u | x | 21µM* | 27%
CCOC(=O)C1CCCN(C(=O)c2ccc3oc(CCc4ccccc4)nc3c2)C1 (stereo not given) | 16% | 12% | u | x | 13µM* | 30%
COc1ccc(-c2cc3ncc(C)n3c(Nc3ncccc3C(N)=O)n2)cc1OC | x | x | -10%[46.1 µM] | x | x | -17%[46.1 µM]
CSc1nccc(N/N=C/c2ccccc2)n1 | 20% | u | 1.6µM* | x | 2.7µM* | 1.4µM*
CC(=O)Nc1ccc(S(=O)(=O)N2CCc3nc(COc4ccccc4)c4c(c3C2)CO[C@@H](C)C4)cc1 | x | x | x | 1%[9.22 µM] | x | x
C=CCOc1c(CNc2ccc(C(=O)O)cc2)cccc1OC | 8% | 2% | 7% | u | -19% | -2%
Cc1cc(C)cc(Nc2nc3ccccc3n3cnnc23)c1 | x | x | x | 3% | -15% | x
O=C(COC(=O)COc1ccccc1[N+](=O)[O-])NCc1ccc2c(c1)OCO2 | -7% | -1% | x | x | x | x
O=C(CCCOc1ccc(Cl)cc1)N1CCCCC1 | u | 21µM* | 27% | x | -26% | 3.5µM*
CCOc1ccccc1NC(=O)C(=O)Nc1ccc2nc3n(c(=O)c2c1)CCCCC3 | x | x | x | -3% | -7% | x
COc1cc(C(=O)NCCc2sc(-c3ccc(C)cc3)nc2C)cc(OC)c1OC | x | x | x | x | -17% | x
SMILES | p53 reactivation | ELG1 genotox | NPC1 prom act | SMN2 splice enh | FLuc modulator | Rab9 prom act
Cc1ccc(CN(C(=O)Nc2cccc(Cl)c2)c2ccccn2)cc1 | x | x | x | x | -17% | x
Clc1ccc(N2CCN(c3ncnc4c3cnn4-c3ccccc3)CC2)cc1Cl | x | x | x | x | -2% | x
COc1ccccc1-c1nn2c(-c3ccco3)nnc2s1 | u | 18µM* | u | 24% | 5.4µM* | u
COc1cc(Nc2cc(C)nc3ncnn23)cc(OC)c1OC | -8% | u | -1% | 14µM* | -1% | -2%
CC(=O)c1cccc(NC(=O)Nc2csc3c2CCCC3)c1 | -5% | -7% | -1% | x | 17µM* | 2%
C=CCOC(=O)Cn1cnc2c(sc3nc(C)cc(C)c32)c1=O | u | u | u | x | 11µM* | u
CCN(C(=O)CCNC(=O)Cn1cnc2ccccc2c1=O)c1cc(OC)ccc1OC | x | x | x | -8% | 5% | x
C/C=C/C=C/C(=O)Nc1nccs1 | u | 11% | 4% | -6%[1.84 µM] | u | u
CCOc1ccc2nc(N3C(=O)/C(=C/c4ccccc4)NC3=S)sc2c1 | 13µM* | u | u | x | 6µM* | u
Clc1ccc(N/N=C/c2cccnc2)cc1 | u | 17% | 28% | u | 17µM* | 26%
O=C(COc1ccccc1Cl)Nc1ccc(-c2nc3ccccc3s2)cc1 | x | x | x | 0.79µM* | -2% | x
Cc1cc(-c2ccccc2)n2ncc(-c3ccccc3)c2n1 | 46% | 0.21µM* | 2.8µM* | -52% | 0.19µM* | 0.5µM*
CC(C)(C)OC(=O)N1CCC(c2c(C(=O)N3CCN(C(=O)c4ccco4)CC3)cnn2-c2ccc(Cl)cc2)CC1 | x | x | x | x | -2% | x
Cc1csc(NC(=O)c2ccc(C)o2)n1 | u | u | u | x | 15µM* | 3.5µM*
COc1ccccc1C(=O)NCC(=O)NC(C)CCc1ccccc1 (stereo not given) | 10% | 8% | 2% | x | 3µM* | -7%
COc1ccccc1NC(=O)c1ccc(-c2ccccc2[N+](=O)[O-])o1 | -1% | -14% | u | 8% | 11µM* | u
Fc1ccc(C2Nc3cccc4cccc(c34)N2)cc1 | -5% | 3% | u | x | u | 22%
c1ccc(C2=Nc3ccccc3SC2c2nc3ccccc3[nH]2)cc1 (stereo not given) | x | x | x | u | 17µM* | x
CCOC(=O)C1CCCN(C(=O)CCS(=O)(=O)c2cc3c(cc2Cl)NC(=O)CO3)C1 (stereo not given) | x | x | x | x | -13% | x
CCCN(CCC)c1ncnc2c1cnn2-c1ccc(OC)cc1 | u | 1.2µM* | 0.71µM* | u | 2.4µM* | 0.45µM*
CC(C)C(=O)Nc1c2c(nn1-c1ccc(F)cc1)CS(=O)(=O)C2 | 12% | -4% | 0% | x | -1% | -1%

High-throughput results (PubChem)
